From PubChem BioAssay
An excerpt weighted towards active compounds, which were near 2.8% of everything screened.
POLI inh: inhibitors of human DNA polymerase iota; Q9UNA4; Pol iota fluorescent replication assay, 10 min; Potency, µM (titrated, usually from 115 µM), for inactives: at the top dose activity, negative = inhibition, usual class: inhibitors; 1% of 390,000 active; AID 588590; further: potency means the concentration at half of the fitted maximal effect
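Fluorescent replication assay read twice, at 0 min and 10 min after adding 50 nM (final) substrate. Enzyme (10 nM) and compounds were first incubated 15 min at room temperature; enzyme-free buffer wells were negative controls.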
POLB inh: inhibitors of human DNA polymerase beta; Pol beta primer extension/strand displacement, fluorescence kinetic; 1.3% of 340,000 active; Potency, µM (titrated, usually from 114 µM), inactives show at the highest dose activity change, negative = inhibition, usual class: inhibitors; further: potency means the concentration at half of the fitted maximal effect; on the % scale 0 is the no-effect control and ±100 the full control effect
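Pol beta (10 nM) was preincubated with compound for 15 min at room temperature. The reaction was then started with 50 nM substrate and read immediately and after a further 10 min at room temperature.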
WRN inhibitor: WRN helicase (human) inhibition. WRN helicase unwinding, fluorescent forked duplex, kinetic. Potency, µM (top dose mostly 114 µM), for the others: top-dose activity change, negative = inhibition, actives largely listed as inhibitors. 0.46% of 360,000 active; further: potency means the concentration at half of the fitted maximal effect; on the % scale 0 is the no-effect control and ±100 the full control effect; nearly all actives have a fitted effect of over 55% in size
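Kinetic red-fluorescence monitoring (525/598 nm) tracks WRN helicase activity after 100 nM fluorophore-quencher forked duplex and 2 mM ATP are added to 20 nM enzyme pretreated 15 min at room temperature with compound.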
POLH inh: blocks human DNA polymerase eta activity. 1.2% of 390,000 active. Q9Y253. AID 588591. Potency, µM (series often up to 114 µM), for inactives: at the top dose activity change, negative = inhibition, hits mostly inhibitors. recombinant Pol eta, fluorescent DNA replication assay; further: potency means the concentration at half of the fitted maximal effect; on the % scale 0 is the no-effect control and ±100 the full control effect
Target sequence (Q9Y253 whole entry, looked up): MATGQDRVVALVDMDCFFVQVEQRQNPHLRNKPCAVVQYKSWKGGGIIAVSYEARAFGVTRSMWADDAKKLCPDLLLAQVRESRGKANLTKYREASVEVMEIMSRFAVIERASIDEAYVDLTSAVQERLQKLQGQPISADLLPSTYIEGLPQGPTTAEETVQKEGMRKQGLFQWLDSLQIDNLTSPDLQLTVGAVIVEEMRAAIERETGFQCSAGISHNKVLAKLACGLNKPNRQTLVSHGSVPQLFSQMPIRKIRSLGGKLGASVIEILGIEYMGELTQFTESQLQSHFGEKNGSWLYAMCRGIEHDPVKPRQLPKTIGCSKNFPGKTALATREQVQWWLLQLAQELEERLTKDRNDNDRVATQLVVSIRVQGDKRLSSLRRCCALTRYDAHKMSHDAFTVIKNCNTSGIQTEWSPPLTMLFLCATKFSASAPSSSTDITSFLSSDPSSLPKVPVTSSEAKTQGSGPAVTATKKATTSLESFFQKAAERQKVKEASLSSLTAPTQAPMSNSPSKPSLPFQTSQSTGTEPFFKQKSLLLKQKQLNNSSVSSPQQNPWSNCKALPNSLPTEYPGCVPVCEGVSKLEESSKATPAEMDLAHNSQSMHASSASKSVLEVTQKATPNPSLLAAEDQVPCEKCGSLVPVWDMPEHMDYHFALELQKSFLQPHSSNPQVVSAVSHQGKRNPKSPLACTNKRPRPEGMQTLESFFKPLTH
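Pol eta (10 nM) was preincubated with compounds for 15 min at room temperature, after which fluorescent replication substrate (50 nM final) was added to start the reaction. Fluorescence was read kinetically at 0 and 10 min.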
PI5P4Ka inh: inhibitors of human PI5P4K alpha. P48426. PI5P4Kalpha enzyme, ADP-Glo luminescence, 60 min; active compounds read low. max response, %. 1.2% of 330,000 active. AID 652105; active means max response of -50% or lower; inconclusive means between -30% and -50%; inactive means -30% or higher; further: value at the top dose of about 77 µM; on the % scale 0 is the no-effect control and ±100 the full control effect
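Reactions run in 0.038 M HEPES pH 7.4, 0.28 mM EGTA, 0.1% CHAPS and 5% DMSO, with PI5P4Kalpha, substrate, compound and 5 microM ATP final, one hour at room temperature. Readout is ADP-Glo luminescence.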
POLK inh: inhibitors of human DNA polymerase kappa; 0.53% of 400,000 active; Potency, µM (top dose mostly 107 µM), for inactives: top-dose activity, negative = inhibition, usual class: inhibitors; Q9UBT6; purified Pol kappa, fluorescent DNA synthesis assay, 10 min; further: potency means the concentration at half of the fitted maximal effect; on the % scale 0 is the no-effect control and ±100 the full control effect
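Kinetic fluorescence screen: compound preincubated 15 min RT with 10 nM enzyme; 50 nM substrate (final) initiates; reads at 0/10 min.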
* hit, by the source's call; ! = not active in a repeat; [ ] = dose if it differs, or a comment. Unless noted, the call rests on the fitted dose curve; in most records, active means well fitted curve in the direction sought with a large enough effect; inconclusive means small, poorly fitted or top-dose-only effect, or another doubt; inactive means no such curve, though single readings can be large; an effect the other way counts as inactive or inconclusive.

Screening CCCCn1c2ccccc2c2nnc(SCC(=O)Nc3ccc(NC(C)=O)cc3)nc21 returned POLI inh -11%, POLB inh 14µM*, POLH inh -5% and POLK inh -1%.
Cc1ccc(CNc2ncnc3c2nnn3C)cc1 was read as POLI inh 3%, POLB inh 2%, POLH inh 3% and POLK inh -8%[60.1 µM].
Screening COc1ccc(-c2nc3n(n2)C(=O)CC(c2ccco2)S3)cc1 (centres undefined) returned POLI inh inconclusive, POLB inh 22µM*, WRN inhibitor -24%, POLH inh inconclusive and POLK inh inconclusive.
O=c1c2ccccc2sn1-c1ccc(Cl)cc1 was read as WRN inhibitor -3%, POLH inh 0% and PI5P4Ka inh -100*.
For COc1cccc(CNC(=O)C2CCN(Cc3cc4ccccc4n3Cc3ccc(C)cc3)CC2)c1 the results were POLI inh 19%, POLB inh -26%, POLH inh -24% and POLK inh -2%[60.1 µM].
For Cc1nc(C)c(-c2csc(Nc3ccc(O)c(C(=O)O)c3)n2)s1 the results were POLI inh 72%, POLB inh -23%, WRN inhibitor -35%, POLH inh inconclusive, PI5P4Ka inh -74* and POLK inh -6%.
CSc1ccc(CCNC(=O)c2cc3c(-c4ccccc4F)nn(C)c3s2)cc1 was read as POLI inh 1%, POLB inh 2%, POLH inh -22% and POLK inh -9%.
For O=C(OC(C(=O)O)C(OC(=O)c1ccccc1)C(=O)NCc1ccccc1)c1ccccc1 (centres undefined) the results were POLI inh 89µM*, POLB inh 27%, WRN inhibitor 2%, POLH inh -9% and POLK inh -6%.
Screening Cc1csc(NC(=O)CN(C)S(=O)(=O)c2cccc3cccnc23)n1 returned POLI inh 2%, POLB inh inconclusive, WRN inhibitor 0%, POLH inh 1%, PI5P4Ka inh -4 and POLK inh -3%.
Screening CCCCC1=CC2=C(c3ccco3)C(=O)C(C)(OC(=O)c3ccc(OC)cc3)C(=O)C2=CN1Cc1ccc(OC)cc1 (centres undefined) returned POLB inh 45µM*.
COc1cc(OC)cc(OC(=O)c2ccc3c(=O)n4c(nc3c2)CCC4)c1 was read as POLI inh 40µM*, WRN inhibitor -2%[11.6 µM], POLH inh 40µM*, PI5P4Ka inh -23 and POLK inh -25%.
CC(C)(C)c1nnc(NS(=O)(=O)c2cc(Cl)ccc2Cl)s1 was read as POLI inh 0%, POLB inh 2%, WRN inhibitor -2%, POLH inh -2%, PI5P4Ka inh -1 and POLK inh -11%.
`NCCCC[C@H]1NC(=O)[C@H](CCC(=O)O)NC(=O)c2cc([N+](=O)[O-])cc(I)c2OCC[C@@H](C(N)=O)NC1=O` gave POLI inh 8.9µM*, POLB inh -9%, WRN inhibitor 10µM*, POLH inh -98%, PI5P4Ka inh inconclusive and POLK inh 3.5µM*.
Screening N[C@@H](Cc1cc(CP(=O)(O)O)cc(-c2ccccc2Cl)c1)C(=O)O returned POLK inh 21µM*.
Cc1cccc(/C=N/n2c(-c3cc(-c4ccccc4)n[nH]3)n[nH]c2=S)c1 was read as POLI inh 4%, POLB inh 56µM*, WRN inhibitor -11%, POLH inh -4%, PI5P4Ka inh -14 and POLK inh -4%.
